Measured values reported in PubChem BioAssay (Tox21).
Values joined by “and” are separate entries in the source; they are usually repeats but may differ in a detail not shown here. Identical values can stand only once. Results filed as inconclusive are left out. A call without a number means that no potency is given here. More than one record can exist for a structure, and the calls need not agree. Active and inactive are the calls of the source. Calls follow the shape of the dose curve; as a rule, active = well fitted curve in the direction sought with a large enough effect in the repeat runs; inconclusive = weak or mixed curves; inactive = no such curve, though single readings can be large; an effect the other way counts as inactive or inconclusive.

Assay: qHTS assay for identifying genotoxic compounds that show differential cytotoxicity against isogenic chicken DT40 cell lines with known DNA damage response pathways - wild type cell line (AID 743012); also: nearly all actives have a fitted effect of over 60% in size
Details: DT40 wild type chicken cells viability, CellTiter-Glo, 40 h; series mostly up to 68.4 µM
Outline: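 Using parental DT40 (300 cells/well), compounds delivered in DMSO incubate 40 h at 37 C/5% CO2. CellTiter-Glo reagent then stands 30 min at room temperature, and luminescence gives cell viability.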
Potency is read from the fitted curve at half-maximal effect.

Question: With COC1=CC(=O)O[C@@H](/C=C/c2ccc3c(c2)OCO3)C1 as the compound, how does the Potency read?
Answer: inactive

Question: Which Potency does the source give for CCCCCCCCCCCCN=C(N)N here?
Answer: 0.845 µM (active)

Question: For OCC1CO1 (stereo unspecified), which Potency is on record?
Answer: inactive

Question: Which Potency does the source give for C[N+]1(CCF)[C@@H]2CC[C@H]1CC(OC(=O)C(O)(c1ccccc1)c1ccccc1)C2 (stereo partly specified) here?
Answer: inactive

Question: For CCCCC(CC)COC(=O)c1c(Br)c(Br)c(Br)c(Br)c1C(=O)OCC(CC)CCCC (stereo unspecified), which Potency is on record?
Answer: inactive

Question: With CCCCCCCCCCCCN(C)C as the compound, how does the Potency read?
Answer: inactive

Question: Which Potency does the source give for C=CC(=O)NC(C)(C)CC(C)=O here?
Answer: inactive

Question: With OCCCl as the compound, how does the Potency read?
Answer: inactive

Question: Which Potency does the source give for CCC(C)(C)O here?
Answer: inactive

Question: Which Potency does the source give for COP(=O)(OC)OC(Br)C(Cl)(Cl)Br (stereo unspecified) here?
Answer: 30.7 µM (active) and 13.7 µM (active)

Question: With c1ccc2c(c1)-c1cccc3cccc-2c13 as the compound, how does the Potency read?
Answer: inactive

Question: For C=CCOC(=O)C(C)(C)OC(=O)c1cc(-n2c(=O)cc(C(F)(F)F)n(C)c2=O)ccc1Cl, which Potency is on record?
Answer: 53.4 µM (active)

Question: Which Potency does the source give for CC(Oc1cccc(Cl)c1)C(=O)O (stereo unspecified) here?
Answer: inactive

Question: For CCCCNC(=O)OCC#CI, which Potency is on record?
Answer: 3.05 µM (active) and 611 nM (active)

Question: Which Potency does the source give for c1ccc2sc(SNC3CCCCC3)nc2c1 here?
Answer: inactive and 61.1 µM (active)

Question: With CON(C)C(=O)Nc1ccc(Cl)cc1 as the compound, how does the Potency read?
Answer: inactive

Question: For CCCSP(=S)(OCC)Oc1ccc(SC)cc1 (stereo unspecified), which Potency is on record?
Answer: 43.3 µM (active)

Question: For O=C(CCl)CCl, which Potency is on record?
Answer: 0.864 µM (active)

Question: Which Potency does the source give for SCc1ccccc1 here?
Answer: inactive

Question: Which Potency does the source give for N#CC(C#N)=C(C#N)C#N here?
Answer: inactive

Question: Which Potency does the source give for CCc1ccccc1N here?
Answer: inactive

Question: Which Potency does the source give for COc1cc(C[C@@H](C)N)c(OC)cc1Br here?
Answer: 70.4 µM (active)

Question: For CC(=O)NNc1ccccc1, which Potency is on record?
Answer: 1.52 µM (active)

Question: For [Cl-].[Cl-].[Hg+2], which Potency is on record?
Answer: 841 nM (active) and 3.84 µM (active) and 193 nM (active)

Question: For CC1(C)CC(=O)CC(C)(C)N1[O], which Potency is on record?
Answer: inactive

Assay: qHTS assay for identifying genotoxic compounds that show differential cytotoxicity against isogenic chicken DT40 cell lines with known DNA damage response pathways - Rev3 mutant cell line (AID 743014); also: nearly all actives have a fitted effect of over 55% in size
Details: chicken DT40 Rev3-/- viability, CellTiter-Glo, 40 h; series mostly up to 68.4 µM

Question: For COC1=CC(=O)O[C@@H](/C=C/c2ccc3c(c2)OCO3)C1, which Potency is on record?
Answer: inactive

Question: With CCCCCCCCCCCCN=C(N)N as the compound, how does the Potency read?
Answer: 1.89 µM (active)

Question: With O=S(=O)(c1ccccc1)c1ccccc1 as the compound, how does the Potency read?
Answer: inactive

Question: For OCC1CO1 (stereo unspecified), which Potency is on record?
Answer: inactive

Question: With C[N+]1(CCF)[C@@H]2CC[C@H]1CC(OC(=O)C(O)(c1ccccc1)c1ccccc1)C2 (stereo partly specified) as the compound, how does the Potency read?
Answer: inactive

Question: With CC(C)(c1ccccc1)c1cc(-n2nc3ccccc3n2)c(O)c(C(C)(C)c2ccccc2)c1 as the compound, how does the Potency read?
Answer: inactive

Question: Which Potency does the source give for C[N+](C)(C)CC1CO1 (stereo unspecified) here?
Answer: 13.7 µM (active)

Question: Which Potency does the source give for CCCCC(CC)COC(=O)c1c(Br)c(Br)c(Br)c(Br)c1C(=O)OCC(CC)CCCC (stereo unspecified) here?
Answer: inactive

Question: For CCCCCCCCCCCCN(C)C, which Potency is on record?
Answer: inactive

Question: Which Potency does the source give for C=CC(=O)NC(C)(C)CC(C)=O here?
Answer: 54.5 µM (active)

Question: For OCCCl, which Potency is on record?
Answer: inactive

Question: With CCC(C)(C)O as the compound, how does the Potency read?
Answer: inactive

Question: Which Potency does the source give for COP(=O)(OC)OC(Br)C(Cl)(Cl)Br (stereo unspecified) here?
Answer: 13.7 µM (active)

Question: For c1ccc2c(c1)-c1cccc3cccc-2c13, which Potency is on record?
Answer: inactive and 61.1 µM (active)

Question: Which Potency does the source give for C=CCOC(=O)C(C)(C)OC(=O)c1cc(-n2c(=O)cc(C(F)(F)F)n(C)c2=O)ccc1Cl here?
Answer: 30 µM (active)

Question: Which Potency does the source give for CC(Oc1cccc(Cl)c1)C(=O)O (stereo unspecified) here?
Answer: inactive

Question: Which Potency does the source give for CC[N+]1(C)CCCC(OC(=O)C(O)(c2ccccc2)c2ccccc2)C1 (stereo unspecified) here?
Answer: inactive

Question: With CCCCNC(=O)OCC#CI as the compound, how does the Potency read?
Answer: 1.36 µM (active) and 1.22 µM (active)

Question: For COc1ccc2c(c1OC)C(=O)O[C@H]2[C@@H]1c2cc3c(cc2CCN1C)OCO3, which Potency is on record?
Answer: inactive

Question: With CCCN(CCC)C(=O)Cc1c(-c2ccc(Cl)cc2)nc2ccc(Cl)cn12 as the compound, how does the Potency read?
Answer: inactive

Question: With CCOC(=O)NC(O)C(Cl)(Cl)Cl (stereo unspecified) as the compound, how does the Potency read?
Answer: inactive

Question: Which Potency does the source give for c1ccc2sc(SNC3CCCCC3)nc2c1 here?
Answer: inactive and 61.1 µM (active)

Question: With C[C@]12CC[C@H]3[C@@H](CCC4=CC(=O)CC[C@@H]43)[C@@H]1CC[C@@H]2OC(=O)CCc1ccccc1 as the compound, how does the Potency read?
Answer: inactive

Question: Which Potency does the source give for O=P(OCC(Br)CBr)(OCC(Br)CBr)OCC(Br)CBr (stereo unspecified) here?
Answer: 55.2 µM (active) and 20.6 µM (active)

Question: With CON(C)C(=O)Nc1ccc(Cl)cc1 as the compound, how does the Potency read?
Answer: inactive

Question: For CCCSP(=S)(OCC)Oc1ccc(SC)cc1 (stereo unspecified), which Potency is on record?
Answer: 15.4 µM (active)

Question: For O=C(CCl)CCl, which Potency is on record?
Answer: 0.273 µM (active)

Question: Which Potency does the source give for O=CC=O here?
Answer: inactive and 49.9 µM (active)

Question: Which Potency does the source give for SCc1ccccc1 here?
Answer: inactive

Question: Which Potency does the source give for N#CC(C#N)=C(C#N)C#N here?
Answer: inactive

Question: For CCc1ccccc1N, which Potency is on record?
Answer: inactive

Question: Which Potency does the source give for CC(=O)NNc1ccccc1 here?
Answer: 2.15 µM (active)

Question: For [Cl-].[Cl-].[Hg+2], which Potency is on record?
Answer: 2.66 µM (active) and 1.92 µM (active) and 386 nM (active)

Question: For CC1(C)CC(=O)CC(C)(C)N1[O], which Potency is on record?
Answer: inactive

Assay: qHTS assay for identifying genotoxic compounds that show differential cytotoxicity against isogenic chicken DT40 cell lines with known DNA damage response pathways - Rad54/Ku70 mutant cell line (AID 743015); also: nearly all actives have a fitted effect of over 60% in size
Details: DT40 Rad54/Ku70 mutant viability, CellTiter-Glo, 40 h; series mostly up to 66.8 µM

Question: For COC1=CC(=O)O[C@@H](/C=C/c2ccc3c(c2)OCO3)C1, which Potency is on record?
Answer: inactive

Question: For CN[C@@H](C)[C@H](O)c1ccccc1, which Potency is on record?
Answer: inactive

Question: Which Potency does the source give for CCCCCCCCCCCCN=C(N)N here?
Answer: 1.06 µM (active)

Question: With O=S(=O)(c1ccccc1)c1ccccc1 as the compound, how does the Potency read?
Answer: inactive

Question: With OCC1CO1 (stereo unspecified) as the compound, how does the Potency read?
Answer: inactive

Question: Which Potency does the source give for C[N+]1(CCF)[C@@H]2CC[C@H]1CC(OC(=O)C(O)(c1ccccc1)c1ccccc1)C2 (stereo partly specified) here?
Answer: inactive

Question: Which Potency does the source give for CC(C)(c1ccccc1)c1cc(-n2nc3ccccc3n2)c(O)c(C(C)(C)c2ccccc2)c1 here?
Answer: inactive

Question: For CCCCC(CC)COC(=O)c1c(Br)c(Br)c(Br)c(Br)c1C(=O)OCC(CC)CCCC (stereo unspecified), which Potency is on record?
Answer: inactive

Question: Which Potency does the source give for CCCCCCCCCCCCN(C)C here?
Answer: inactive

Question: For OCCCl, which Potency is on record?
Answer: inactive

Question: For CCC(C)(C)O, which Potency is on record?
Answer: inactive

Question: Which Potency does the source give for COP(=O)(OC)OC(Br)C(Cl)(Cl)Br (stereo unspecified) here?
Answer: 38.6 µM (active) and 21.7 µM (active)

Question: For c1ccc2c(c1)-c1cccc3cccc-2c13, which Potency is on record?
Answer: inactive

Question: With C=CCOC(=O)C(C)(C)OC(=O)c1cc(-n2c(=O)cc(C(F)(F)F)n(C)c2=O)ccc1Cl as the compound, how does the Potency read?
Answer: 60 µM (active)

Question: For CC(Oc1cccc(Cl)c1)C(=O)O (stereo unspecified), which Potency is on record?
Answer: inactive

Question: For CC[N+]1(C)CCCC(OC(=O)C(O)(c2ccccc2)c2ccccc2)C1 (stereo unspecified), which Potency is on record?
Answer: inactive

Question: With CCCCNC(=O)OCC#CI as the compound, how does the Potency read?
Answer: 2.72 µM (active) and 969 nM (active)

Question: For COc1ccc2c(c1OC)C(=O)O[C@H]2[C@@H]1c2cc3c(cc2CCN1C)OCO3, which Potency is on record?
Answer: inactive

Question: With CCCN(CCC)C(=O)Cc1c(-c2ccc(Cl)cc2)nc2ccc(Cl)cn12 as the compound, how does the Potency read?
Answer: inactive

Question: With CCOC(=O)NC(O)C(Cl)(Cl)Cl (stereo unspecified) as the compound, how does the Potency read?
Answer: inactive

Question: Which Potency does the source give for c1ccc2sc(SNC3CCCCC3)nc2c1 here?
Answer: inactive and 54.5 µM (active)

Question: With C[C@]12CC[C@H]3[C@@H](CCC4=CC(=O)CC[C@@H]43)[C@@H]1CC[C@@H]2OC(=O)CCc1ccccc1 as the compound, how does the Potency read?
Answer: inactive

Question: With O=P(OCC(Br)CBr)(OCC(Br)CBr)OCC(Br)CBr (stereo unspecified) as the compound, how does the Potency read?
Answer: 25.9 µM (active)

Question: Which Potency does the source give for CON(C)C(=O)Nc1ccc(Cl)cc1 here?
Answer: inactive

Question: For CCCSP(=S)(OCC)Oc1ccc(SC)cc1 (stereo unspecified), which Potency is on record?
Answer: 27.3 µM (active)

Question: Which Potency does the source give for O=C(CCl)CCl here?
Answer: inactive and 686 nM (active)

Question: Which Potency does the source give for O=CC=O here?
Answer: inactive

Question: Which Potency does the source give for SCc1ccccc1 here?
Answer: inactive

Question: Which Potency does the source give for N#CC(C#N)=C(C#N)C#N here?
Answer: inactive

Question: For CCc1ccccc1N, which Potency is on record?
Answer: inactive

Question: With CC(=O)NNc1ccccc1 as the compound, how does the Potency read?
Answer: 1.71 µM (active)

Question: Which Potency does the source give for [Cl-].[Cl-].[Hg+2] here?
Answer: 1.68 µM (active) and 1.36 µM (active) and 217 nM (active)
